According to the supplement of paper PMC11732987, “Enantioselective OTUD7B fragment discovery through chemoproteomics screening and high-throughput optimisation” (Communications Chemistry, 2025):

Columns and labels:
Assay in all cases: log2 ratio of Biotin-Ahx-Ub-VS probe labelling (fragment/DMSO); higher = less target engagement (more negative = stronger competition), active = hit call of the paper (q ≤ 0.05, log2 ratio ≤ -1)
Conditions in all cases: compound concentration: 200 uM; treatment time: 3 h
[1] = target: T1, ALG13 (UniProt Q9NP73)
T1 sequence (whole entry): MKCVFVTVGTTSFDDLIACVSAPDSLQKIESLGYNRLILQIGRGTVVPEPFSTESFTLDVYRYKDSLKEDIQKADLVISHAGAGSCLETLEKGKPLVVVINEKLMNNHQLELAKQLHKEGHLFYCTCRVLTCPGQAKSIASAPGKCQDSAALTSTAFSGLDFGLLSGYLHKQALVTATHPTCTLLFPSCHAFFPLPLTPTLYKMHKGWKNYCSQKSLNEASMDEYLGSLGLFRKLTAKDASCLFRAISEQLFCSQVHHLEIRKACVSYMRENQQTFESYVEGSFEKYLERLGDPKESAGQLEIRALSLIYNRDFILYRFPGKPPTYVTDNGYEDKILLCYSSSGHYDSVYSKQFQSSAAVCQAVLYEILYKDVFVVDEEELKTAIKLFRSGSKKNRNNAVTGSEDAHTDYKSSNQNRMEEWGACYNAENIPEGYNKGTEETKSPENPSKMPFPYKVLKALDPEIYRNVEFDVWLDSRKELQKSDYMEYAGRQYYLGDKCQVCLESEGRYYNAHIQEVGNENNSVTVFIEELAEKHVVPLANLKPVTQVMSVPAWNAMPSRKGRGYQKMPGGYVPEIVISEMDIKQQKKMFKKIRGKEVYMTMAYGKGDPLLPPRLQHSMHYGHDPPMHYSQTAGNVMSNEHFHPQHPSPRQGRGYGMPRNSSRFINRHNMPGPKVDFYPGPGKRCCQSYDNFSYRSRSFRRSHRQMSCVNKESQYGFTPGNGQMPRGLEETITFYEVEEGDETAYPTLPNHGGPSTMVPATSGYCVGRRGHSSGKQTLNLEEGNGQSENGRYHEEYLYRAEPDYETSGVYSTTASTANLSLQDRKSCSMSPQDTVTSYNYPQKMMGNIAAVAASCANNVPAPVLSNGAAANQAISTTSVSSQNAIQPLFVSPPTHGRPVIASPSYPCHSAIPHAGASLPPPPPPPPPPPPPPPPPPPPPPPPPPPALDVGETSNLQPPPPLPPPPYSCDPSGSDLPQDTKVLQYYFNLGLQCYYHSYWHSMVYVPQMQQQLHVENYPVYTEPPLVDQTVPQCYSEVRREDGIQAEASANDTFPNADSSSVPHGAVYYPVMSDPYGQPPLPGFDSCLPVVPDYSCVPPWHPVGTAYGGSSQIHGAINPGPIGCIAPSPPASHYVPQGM
Procedure, shortened: (§1)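 Average log2 ratios of fragment over vehicle were obtained by unpaired t-test from global-median-normalised Spectronaut label-free quantities. Proteins with ≥2 unique peptides were included. HEK293T lysate (495 µg per sample) was treated in triplicate with fragment at 200 µM or vehicle for 3 h, then with Biotin-Ahx-Ub-VS at 0.5 µM final for 1 h, and labelled DUBs were NeutrAvidin-enriched and run by diaPASEF LC-MS/MS.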

[2] = target: ATXN3 (UniProt P54252)
Procedure, shortened: as §1

[3] = target: T2, BAP1 (UniProt Q92560)
T2 sequence (whole entry): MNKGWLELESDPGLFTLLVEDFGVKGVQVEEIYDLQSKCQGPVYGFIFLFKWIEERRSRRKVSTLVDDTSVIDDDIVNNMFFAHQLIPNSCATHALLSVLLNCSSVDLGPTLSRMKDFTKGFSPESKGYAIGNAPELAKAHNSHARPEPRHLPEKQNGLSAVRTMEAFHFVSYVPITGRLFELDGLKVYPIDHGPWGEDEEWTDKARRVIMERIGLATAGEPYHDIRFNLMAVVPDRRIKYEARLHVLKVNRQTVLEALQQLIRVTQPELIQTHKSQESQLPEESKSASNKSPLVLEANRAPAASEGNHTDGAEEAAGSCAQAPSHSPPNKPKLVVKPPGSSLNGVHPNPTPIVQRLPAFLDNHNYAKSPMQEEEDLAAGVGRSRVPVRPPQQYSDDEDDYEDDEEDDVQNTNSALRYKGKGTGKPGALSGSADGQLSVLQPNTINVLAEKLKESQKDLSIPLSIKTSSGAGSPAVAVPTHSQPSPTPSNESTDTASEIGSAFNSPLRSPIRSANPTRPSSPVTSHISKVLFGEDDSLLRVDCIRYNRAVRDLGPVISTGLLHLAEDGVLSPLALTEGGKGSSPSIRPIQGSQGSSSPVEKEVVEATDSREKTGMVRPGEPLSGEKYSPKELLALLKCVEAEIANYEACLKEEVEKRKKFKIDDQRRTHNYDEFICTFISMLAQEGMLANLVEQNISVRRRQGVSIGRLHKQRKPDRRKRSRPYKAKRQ
Procedure, shortened: as §1

[4] = target: EIF3F (UniProt O00303)
Procedure, shortened: as §1

[5] = target: EIF3H (UniProt O15372)
Procedure, shortened: as §1

[6] = target: T3, FAM105A (UniProt Q9NUU6)
T3 sequence (whole entry): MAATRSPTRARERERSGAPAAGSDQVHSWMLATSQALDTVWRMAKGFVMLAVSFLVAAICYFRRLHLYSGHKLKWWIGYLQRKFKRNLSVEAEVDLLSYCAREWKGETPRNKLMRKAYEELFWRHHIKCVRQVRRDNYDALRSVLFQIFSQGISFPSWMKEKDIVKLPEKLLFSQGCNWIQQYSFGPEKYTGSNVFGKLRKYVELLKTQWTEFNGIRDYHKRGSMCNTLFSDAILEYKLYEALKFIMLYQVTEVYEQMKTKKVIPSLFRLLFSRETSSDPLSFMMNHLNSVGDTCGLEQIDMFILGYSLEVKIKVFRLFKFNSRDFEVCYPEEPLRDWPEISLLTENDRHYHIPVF
Procedure, shortened: as §1

[7] = target: OTUB1 (UniProt Q96FW1)
Procedure, shortened: as §1

[8] = target: T4, OTUD4 (UniProt Q01804)
T4 sequence (whole entry): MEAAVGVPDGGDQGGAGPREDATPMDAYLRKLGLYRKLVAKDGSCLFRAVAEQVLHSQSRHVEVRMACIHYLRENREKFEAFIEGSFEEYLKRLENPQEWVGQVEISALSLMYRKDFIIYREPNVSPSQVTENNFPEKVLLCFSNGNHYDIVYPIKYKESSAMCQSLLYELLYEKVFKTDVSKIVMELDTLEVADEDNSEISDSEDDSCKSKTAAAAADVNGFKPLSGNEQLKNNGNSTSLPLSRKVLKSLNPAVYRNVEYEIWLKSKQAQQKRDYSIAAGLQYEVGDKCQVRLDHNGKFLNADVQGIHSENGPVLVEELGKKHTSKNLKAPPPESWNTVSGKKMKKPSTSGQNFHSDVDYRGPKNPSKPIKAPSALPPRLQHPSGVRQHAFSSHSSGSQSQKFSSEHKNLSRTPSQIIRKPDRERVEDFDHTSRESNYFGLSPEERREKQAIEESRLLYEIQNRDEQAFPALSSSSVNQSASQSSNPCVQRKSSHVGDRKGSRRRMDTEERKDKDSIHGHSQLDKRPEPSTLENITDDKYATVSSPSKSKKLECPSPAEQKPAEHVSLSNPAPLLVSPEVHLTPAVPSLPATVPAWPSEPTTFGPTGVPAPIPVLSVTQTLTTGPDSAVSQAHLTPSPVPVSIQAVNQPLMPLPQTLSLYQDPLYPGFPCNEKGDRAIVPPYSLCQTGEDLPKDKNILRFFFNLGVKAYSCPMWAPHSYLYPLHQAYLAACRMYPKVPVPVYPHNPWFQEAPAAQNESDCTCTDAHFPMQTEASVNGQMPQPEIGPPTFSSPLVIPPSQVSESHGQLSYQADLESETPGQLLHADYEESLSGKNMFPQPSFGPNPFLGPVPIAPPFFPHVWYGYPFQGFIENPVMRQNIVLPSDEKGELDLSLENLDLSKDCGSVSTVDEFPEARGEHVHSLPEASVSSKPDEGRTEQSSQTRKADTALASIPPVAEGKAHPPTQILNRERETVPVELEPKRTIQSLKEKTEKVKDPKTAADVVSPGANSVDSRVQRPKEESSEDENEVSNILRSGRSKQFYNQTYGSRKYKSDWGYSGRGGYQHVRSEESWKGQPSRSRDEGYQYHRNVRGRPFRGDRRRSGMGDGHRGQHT
Procedure, shortened: as §1

[9] = target: T5, OTUD5 (UniProt Q96G74)
T5 sequence (whole entry): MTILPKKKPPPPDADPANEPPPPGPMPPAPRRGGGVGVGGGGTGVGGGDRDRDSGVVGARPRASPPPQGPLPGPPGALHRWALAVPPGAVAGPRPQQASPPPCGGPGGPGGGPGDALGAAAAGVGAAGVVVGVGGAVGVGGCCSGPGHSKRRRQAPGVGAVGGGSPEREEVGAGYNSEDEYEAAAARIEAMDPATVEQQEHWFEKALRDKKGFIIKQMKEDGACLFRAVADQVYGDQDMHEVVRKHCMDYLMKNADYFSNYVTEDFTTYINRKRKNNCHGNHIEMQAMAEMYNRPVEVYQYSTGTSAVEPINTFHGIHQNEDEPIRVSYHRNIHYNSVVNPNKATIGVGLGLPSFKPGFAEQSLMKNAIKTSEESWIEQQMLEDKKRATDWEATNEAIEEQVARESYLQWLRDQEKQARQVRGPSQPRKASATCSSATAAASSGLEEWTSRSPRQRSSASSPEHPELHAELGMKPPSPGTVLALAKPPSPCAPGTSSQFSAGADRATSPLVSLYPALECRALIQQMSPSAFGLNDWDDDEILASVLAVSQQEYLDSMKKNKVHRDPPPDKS
Procedure, shortened: as §1

Measured: log2 ratio of Biotin-Ahx-Ub-VS probe labelling

EIF3F, sequence (O00303 whole entry): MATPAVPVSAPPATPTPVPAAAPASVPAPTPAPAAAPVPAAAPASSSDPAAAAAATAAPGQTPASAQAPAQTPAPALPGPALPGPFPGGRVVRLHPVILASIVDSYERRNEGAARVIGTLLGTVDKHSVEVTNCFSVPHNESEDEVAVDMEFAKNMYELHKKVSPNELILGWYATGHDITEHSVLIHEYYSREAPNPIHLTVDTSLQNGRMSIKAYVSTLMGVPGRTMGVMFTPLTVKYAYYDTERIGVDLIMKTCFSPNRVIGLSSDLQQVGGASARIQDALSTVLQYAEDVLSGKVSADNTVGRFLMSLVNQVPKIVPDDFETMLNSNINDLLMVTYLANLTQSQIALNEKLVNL
OTUB1, sequence (Q96FW1 whole entry): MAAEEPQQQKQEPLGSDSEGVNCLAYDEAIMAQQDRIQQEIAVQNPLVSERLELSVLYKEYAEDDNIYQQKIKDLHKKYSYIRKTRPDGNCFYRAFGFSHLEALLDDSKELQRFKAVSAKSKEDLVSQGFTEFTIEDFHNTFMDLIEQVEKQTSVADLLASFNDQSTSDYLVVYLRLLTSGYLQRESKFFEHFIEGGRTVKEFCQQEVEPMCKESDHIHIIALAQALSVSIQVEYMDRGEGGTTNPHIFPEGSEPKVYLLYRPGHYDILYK
EIF3H, sequence (O15372 whole entry): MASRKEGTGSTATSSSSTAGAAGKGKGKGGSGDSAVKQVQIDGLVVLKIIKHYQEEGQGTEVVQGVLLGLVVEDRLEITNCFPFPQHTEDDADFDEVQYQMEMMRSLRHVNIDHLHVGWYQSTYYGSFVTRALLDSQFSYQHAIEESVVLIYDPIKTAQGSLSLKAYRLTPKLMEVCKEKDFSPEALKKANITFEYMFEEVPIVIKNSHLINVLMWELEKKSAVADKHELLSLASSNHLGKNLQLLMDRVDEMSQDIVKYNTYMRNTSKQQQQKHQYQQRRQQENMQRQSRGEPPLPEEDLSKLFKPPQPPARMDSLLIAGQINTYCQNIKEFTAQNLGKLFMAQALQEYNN
ATXN3, sequence (P54252 whole entry): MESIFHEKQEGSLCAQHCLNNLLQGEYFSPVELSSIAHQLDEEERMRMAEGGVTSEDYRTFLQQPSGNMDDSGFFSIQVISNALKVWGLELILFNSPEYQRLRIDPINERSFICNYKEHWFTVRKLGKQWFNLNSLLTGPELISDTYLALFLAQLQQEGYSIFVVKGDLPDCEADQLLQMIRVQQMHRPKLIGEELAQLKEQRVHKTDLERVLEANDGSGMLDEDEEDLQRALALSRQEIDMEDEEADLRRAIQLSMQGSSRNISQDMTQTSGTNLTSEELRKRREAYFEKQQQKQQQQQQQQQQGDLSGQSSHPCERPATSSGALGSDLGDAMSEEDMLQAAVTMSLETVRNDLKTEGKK

O=C(CCl)N1CCC(C(=O)N2CCCC2)CC1
inactive: [1] 0.141 | [2] -0.319 | [3] -0.206 | [4] -0.123 | [5] -0.0247 | [6] -0.324 | [7] -0.0283 | [8] 0.178 | [9] -0.137
